Data published in ChEMBL document CHEMBL3988442, “University of Dundee, Small-Polar-MMV Screening Library” (2021).
“And” between values parts separate entries of the source, which are not always exact repeats. Identical values can stand only once. Screen size: about 38,000 compounds; about 1,200 (3.2%) showed an effect of 50% or more. The median lay at about -58%. The entries come from a sample that favours strong results as a whole.

Test system: Plasmodium falciparum
Assay: Calibr Malaria Delayed Death Assay SOP
Format: functional, organism-based
Parameters: scale not given: in the data most compounds retested in dose-response had high values
Conditions: concentration 4.99e-06 (unit not given; other assays of the set use mol/L)

Row | SMILES | Percent Effect [%] | Percent Effect (4.99 µM)
1 | COc1ncc(CN(CCN(C)C)Cc2ccc(C)s2)cn1 | -3.016 | –
2 | CCN(CC)C(CNS(=O)(=O)c1ccc(C(=O)NC)cc1)c1ccco1 (stereo not given) | -34.47 | –
3 | Clc1ccccc1C1(c2ccnc(C3CCCC3)n2)CCNCC1 | 82.68 | –
4 | c1ccc(C2CN(C3CC3)CC3(CCN(Cc4ncc[nH]4)CC3)C2)cc1 (stereo not given) | 35.37 | –
5 | COCC(=O)N1CCC2(CCN(c3cnn(C)c3)C2=O)C1 (stereo not given) | -59.68 | –
6 | Cc1cc(C)c2cc(CNCc3ccco3)c3nn(C)c(=O)n3c2c1 | 74.31 | –
7 | O=C(NCCC1CCN(CC(F)(F)F)CC1)C1CCCO1 (stereo not given) | -133.7 | –
8 | Cc1cc(=O)[nH]c(=O)n1-c1ccccc1Br | -82.44 | –
9 | Cc1cc(CN2CCC(CNS(=O)(=O)c3ccc(Br)s3)CC2)c(C)o1 | 91.4 | –
10 | CCC(CNC1CCN(C(=O)N(C)C)CC1)Oc1ccccc1C (stereo not given) | 72.22 | –
11 | COc1ccc(-c2cnc(NC(C)=O)[nH]2)cc1 | -138 | –
12 | COc1ccc2[nH]cc(-c3ccnc(NC4CCCC4)n3)c2c1 | 56.79 | –
13 | CN1C(=O)C(c2cccnc2)CC12CCN(Cc1nccs1)CC2 (stereo not given) | -72.15 | –
14 | CCN1Cc2nc(OC)c(CNC(=O)C3CCCN(C)C3)cc2C1=O (stereo not given) | -47.23 | –
15 | Cc1cc(N2CCC(NCCOc3ccccc3)CC2)nc(C)n1 | 74.5 | –
16 | CC(C)CCn1cc(C(=O)NC2CCS(=O)(=O)C2)c2ccccc2c1=O (stereo not given) | -89.43 | –
17 | COCCOCC(=O)Nc1ccccc1F | -49.03 | –
18 | Cc1nc(C2CCCN(C(=O)c3cc(-c4ccccc4)[nH]n3)C2)no1 (stereo not given) | -103.7 | –
19 | CN1CCN([C@@H]2CCN(Cc3cccc(-n4cccn4)c3)C[C@H]2O)CC1 | -47.29 | –
20 | CC(C)c1nn(C)c(Cl)c1CNCC(=O)N1CCN(C)CC1.Cl | -109.8 | –

Row | SMILES | Percent Effect [%] | Percent Effect (4.99 µM)
21 | NC(=O)C(NC(=O)COC1CCCC1)c1ccccc1 (stereo not given) | -14.18 | –
22 | COc1ccc(NC(=O)Cn2nc(C)ccc2=O)cc1OC | -36.97 | –
23 | CC(Nc1cnn(C)c(=O)c1Cl)c1ccc(F)c(F)c1 (stereo not given) | -61.95 | –
24 | COc1ccc(CN(C)Cc2cccc(C#N)c2)c(OC)c1 | 25.49 | –
25 | COc1ccc(NC(=O)N(CCO)Cc2ccsc2)cc1 | -36.74 | –
26 | CN(Cc1nccs1)C1CCN(c2ncccn2)CC1 | -79.31 | –
27 | CCN(C)S(=O)(=O)NCC1CCCN(Cc2ccccc2F)C1 (stereo not given) | 74.13 | –
28 | Cc1cccnc1CNC(=O)N(CCCO)C1CCc2ccccc21 (stereo not given) | -23.18 | –
29 | Cc1cccc(CCC(=O)Nc2ccnn2C2CCS(=O)(=O)C2)c1 (stereo not given) | -75.57 | –
30 | CC(=O)N1CCC(=O)N(C2CCCC2)Cc2ccccc21 | -73.21 | –
31 | COc1ccc(CN2CCCC(Cn3nc(C)nc3C)C2)cc1F (stereo not given) | -17.07 | –
32 | COCc1cc(N2CCOC(c3ccc(Cl)cc3)C2)ncn1 (stereo not given) | 9.167 | –
33 | COc1c(F)cc(-c2cccc3c2OC(CN)C3)cc1F (stereo not given) | 35.23 | –
34 | Cn1nc(-c2ccccc2)c(Br)c1C(=O)O | -35.19 | –
35 | O=C(Cn1ccc2cc(Br)ccc21)NC[C@@H]1CCCN2CCCC[C@H]12 | -18.45 | –
36 | CCc1cc(CNC(=O)N2Cc3ccccc3N(C)CC2C)on1 (stereo not given) | -73.36 | –
37 | COc1cccc2c1ccn2CCC(=O)Nc1c2c(nn1C)CSC2 | 27.59 | –
38 | O=C(NCCc1cc(F)ccc1F)NC(CO)c1ccccc1 (stereo not given) | -122.1 | –
39 | Cc1cc(C[S+]([O-])CC(=O)NCc2ccccc2)no1 (stereo not given) | -44.89 | –
40 | CC(Cn1cccn1)NC(=O)NCc1ccnc(OC2CCCC2)c1 (stereo not given) | -91.81 | –

Row | SMILES | Percent Effect [%] | Percent Effect (4.99 µM)
41 | Cc1ccc2c(c1)OCCCC2NC1CCN(C)CC1 (stereo not given) | 47.45 | –
42 | COC(=O)CC(NC(=O)c1cc(OC)c2c(c1)OCCO2)c1cccs1 (stereo not given) | -83.17 | –
43 | CCCOC1Sc2nnc(C)n2N=C1c1ccccc1 (stereo not given) | -105.9 | –
44 | Cc1csc(CNC(=O)N2CCN(Cc3ccco3)CC2)n1 | -96.64 | –
45 | CC(=O)c1ccc(CNC(=O)c2c(C)cc(C)cc2C)nc1C | -62.27 | –
46 | COc1ccc(CN2CCC(O)(CN3CCCCC3)C2)c(C)c1 (stereo not given) | 66.37 | –
47 | Cc1cnn(CCNCC(O)c2ccc(C(F)(F)F)cc2)c1 (stereo not given) | 71.82 | –
48 | CCc1cnc(N)nc1NCCC(=O)NC1CCCCC1 | -82.55 | –
49 | CC[C@H]1CN2CC[C@H]1C[C@@H]2CNC(=O)c1ccco1 | -30.73 | –
50 | CCN(CC)CCNC(=O)c1cnc(-c2ccccc2)nc1 | -36.61 | –
51 | COc1cccc(CCn2ccnc2-c2cn(C3CCNCC3)nn2)c1 | – | -32.98% and -26.9%
52 | COCCN1C[C@@H]2CN(C(=O)[C@H]3CCCO3)C[C@@H]2C1=O | -140.9 | –
53 | CC(C)n1ccnc1CN1CCOC(CCc2ccccc2)C1 (stereo not given) | 7.997 | –
54 | CSCC(=O)N1CCc2nc(C)nc(NCc3ccccc3)c2CC1 | -13.73 | –
55 | CCC(CO)N(Cc1ccsc1)Cc1cccc(O)c1 (stereo not given) | 67.4 | –
56 | CN1CCC2(CC1)CCN(C(=O)c1onc3ccccc13)C2 | -111.7 | –
57 | CCN1CCN(S(=O)(=O)c2cc(C)c(Cl)cc2C)CC1 | 16.43 | –
58 | Cc1ccc(CNC(=O)CNCC2CCN(CCO)CC2)s1 | -48.54 | –
59 | CSc1ccc(-c2nc(CN3CCC(CN)C3)c(C)o2)cc1 (stereo not given) | 88.32 | –
60 | O=C(O)C(F)(F)F.O=C(c1ccccn1)N1CCC2(CC1)COC(COCC1CCCC1)C2 (stereo not given) | -17.9 | –
